The values below come from PubChem BioAssay (NCI).

Each structure is given as a SMILES string. About 83,000 compounds went through this panel and 20% of them were active in at least one assay; those are over-represented in the sample as a whole.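 For each line, cells grew in 96-well plates with the test compound present at a single concentration for 48 hours.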 A number with no mark means an inactive call. The source made the active and inactive calls. The calls were made as follows: active = growth percent below 10; inactive = the rest.

For this experiment, the system named is HL-60(TB) leukemia. In words: NCI-60 one-dose screen, 48 h (100 = growth as untreated, 0 = no growth, -100 = all killed). As to conditions: 10 µM unless noted.
For the molecule `C=CCCCCCCCCCOC(C)=O`, the growth was 120%.

Consider `Nc1n[nH]c2ccc([C@@H]3Nc4ccc5cn[nH]c5c4[C@H]4C5CCC(C5)[C@@H]34)cc12` (stereo not given in full), for which the growth was -29.2% (active).

`COc1cc2c(=O)n(C3CCCCCC3)c3c4cc[nH]c4ncc3c2cc1OC`: the growth was 74.1%.

For the molecule `COc1ccc2c(c1)/C(=N/c1n[nH]c(=S)s1)C(=O)N2`, the growth is 61.6%.

Consider `CN(C)CCN1C(=O)c2ccc3c4c(ccc(c24)C1=O)C(=O)N(CCN=C=S)C3=O`, for which the growth was -51.1% (active).

For the molecule `CSCCC(NC(=O)c1ccccc1)C(=O)N/N=C1\S/C(=C/c2ccc(Cl)cc2)C(=O)N1C` (stereo not given), the growth is 51.6%.

On to `CCCCCN1C=C/C(=C\C(=O)N(C)c2ccc(Oc3ccccc3)cc2)c2ccccc21`, for which the growth was 66.9%.

As to `O=C(/C=C/c1nnc2n(Cc3ccccc3)c(=O)c3c4c(sc3n12)CCCC4)c1ccccc1`, the growth was 43.5%.

With `COc1ccc(CCN(CC(=O)N(CC(N)=O)C2CCC[C@@H]2OCc2ccccc2)C(=O)CN(C(=O)CN(CCc2ccc(Cl)cc2)C(=O)CN(C(=O)CN(C)Cc2ccccc2F)[C@H](C)C2CCCCC2)[C@H](C)C2CCCCC2)cc1OC` (stereo not given in full), the growth is -24.4% (active).

`C[C@@H]1N=C(c2ccc3ccccc3n2)Nc2nc3ccccn3c2C1=O`: the growth was 97.6%.

As for `COc1ccc(C(=O)COc2cccc(/C=C3\CSc4ccc(Cl)cc4C3=O)c2)cc1`, the growth is 81.8%.

For `CC(=O)Nc1ccc(C=Nc2ccc3ccccc3c2)cc1`, the growth was 107%.

Consider `CN(C)S(=O)(=O)c1cccc(-c2nc3sc4c(c3c(=O)[nH]2)CCCC4)c1`, for which the growth is 22.3%.

On to `CCOc1cc(/C=C/C(=O)CC(=O)/C=C/c2ccc(OC(=O)CNc3nc4ccc(OC)cc4s3)c(OCC)c2)ccc1OC(=O)CNc1nc2ccc(OC)cc2s1`, for which the growth was 21.5%.

Regarding `Cn1c(N)c(N=Nc2ccc(S(=O)(=O)Nc3nccs3)cc2)c(=O)n(C)c1=O`, the growth was 94.6%.

Regarding `CC1OC(n2c3ccccc3c3c4c(c5c6ccccc6[nH]c5c32)C(=O)N(CCN[C@@H]2CCC[C@H]2N)C4=O)CC(O)C1O` (stereo not given in full), the growth is 29.2%.

For `COc1ccc2sc3c(NCCCNCCO)nc4ccccc4c3c(=O)c2c1`, the growth is 36.5%.

For `CCCCCN1C=C/C(=C\C(=O)N(C)c2ccc(OC(F)(F)F)cc2)c2ccccc21`, the growth is 111%.

As to `O=c1oc2ccc(Cl)cc2c(=O)n1-c1ccc(I)cc1F`, the growth was -46.3% (active).

Consider `Cc1ccc(-c2nc(SCC(=O)Nc3nc(-c4ccc(Cl)cc4)cs3)[nH]c(=O)c2C#N)cc1`, for which the growth was 111%.

As for `CCCCCC(=O)OCc1ccc(Cl)c(Cl)c1`, the growth was 97.2%.

`COc1ccc(-c2cc(-c3ccc(Cl)cc3)nc(SCCCC(=O)NO)n2)cc1OC`: the growth was -32.4% (active).

Regarding `Clc1ccc2c(NCCCCNc3nc(N4CCCCC4)nc4ccccc34)ccnc2c1`, the growth was -69% (active).

With `COc1ccc(C(=O)C(Br)C(Br)C(=O)O)cc1` (stereo not given), the growth is 103%.

For `N#CC1C(=N)Cc2ccccc2-c2ccccc21` (stereo not given), the growth was 28.2%.

As to `COc1cc(C2CC(c3cccc(Nc4ccncc4)c3)=NN2C(C)=O)cc(OC)c1OC` (stereo not given), the growth is 94.6%.

Turning to `O=C1Cc2c([nH]c3ccc([N+](=O)[O-])cc23)-c2ccccc2N1`, the growth was -33.8% (active).

For `O=C(CC(NC(=O)OCc1ccccc1)C(=O)OCc1ccccc1)OCc1ccccc1` (stereo not given), the growth is 126%.

Regarding `CCCCn1c(=O)c2c(nc3n2CCCN3CCc2ccc(OCC(=O)NCCN(CC)CC)cc2)n(CCCC)c1=O`, the growth was 67.3%.

For `O=S(=O)(NCCNc1nccc(-c2c(-c3ccc(F)c(O)c3)nc3occn23)n1)c1ccc(Cl)cc1`, the growth is 96.6%.

`N#CC(C#N)=Cc1cc2ccccc2nc1Oc1ccc(C(F)(F)F)cc1`: the growth was 78.4%.

As to `c1ccc(N2c3nc4ccccc4cc3Sc3cc4ccccc4nc32)nc1`, the growth was 97.2%.

`CCCCNC(=O)NS(=O)(=O)Cc1ccccc1`: the growth is 88.1%.

In the case of `COc1ccc(/C=C2\C=C(c3ccccc3)N(CCc3ccccc3)C2=O)cc1OC`, the growth is 19.6%.

Consider `Cc1ccc2c(c1)nc(C)n2-c1ncnc2c1CC(C)c1cc(O)ccc1N2C` (stereo not given), for which the growth was -5.44% (active).

Consider `c1coc([C@@H]2C[C@@H]3Cc4ccc5ccccc5c4N2O3)c1`, for which the growth is 100%.

Regarding `CCCCCCCC/C=C\CCCCCCCCOc1cccc(CC(=O)NCC[N+]2(C)CCCCC2)c1`, the growth is 28%.

In the case of `CC(C)c1nc(N(C)S(C)(=O)=O)nc(-c2ccc(F)cc2)c1/C=C/C(=O)C[C@@H](O)CC(=O)O`, the growth was 106%.

Take `Cc1ccc(Sc2ccccc2N)cc1`: the growth is 115%.

`C=C1C(=O)O[C@H]2[C@H]1CC/C(COC(=O)C(=O)c1c[nH]c3ccc(Cl)cc13)=C\CC[C@@]1(C)O[C@@H]21`: the growth is -44.6% (active).
